# MLL CXXC-DNA inh – MLL CXXC-DNA interaction inhibition | AID 2662 | Q03164 | MLL-CXXC / FITC-HOXA9 DNA fluorescence polarization | actives 0.037% (n = 290,000) | Potency, µM (series often up to 115 µM), actives largely listed as inhibitors; active means well fitted inhibition curve with a large enough effect in the polarisation, with a control signal flat, not every such curve was filed as active; inconclusive means small, poorly fitted or top-dose-only effect, or effect the other way, or a change in a side signal; inactive means no such curve, though single readings can be large or run the other way; the % refers to the polarisation
#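 Steps: dispense CXXC domain solution (7 uM) → pin compounds or unlabeled HOX-A9 DNA control → 5 min ambient → add FLSN-HOX-A9 solution (50 nM) → spin → 30 min ambient → fluorescence polarization. Tris pH 7.5/NaCl/DTT/BSA buffer.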
# RGS4 inh – human RGS4 inhibition. P49798. Transcreener GDP fluorescence polarization, RGS4-accelerated GTP hydrolysis. Potency, µM (top dose mostly 114 µM), actives largely listed as inhibitors. actives 0.039% (n = 390,000); active means well fitted inhibition curve with a large enough effect; inconclusive means small, poorly fitted or top-dose-only effect; inactive means no such curve, though single readings can be large or run the other way; further: nearly all actives have a fitted effect of over 75% in size
#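 MLSMR compounds (23 nl, pin-transferred) preincubated 10 min at room temperature with a 500nM (2x) first reagent, then RGS4 at 900nM (2x) plus Transcreener GDP mix added; fluorescence polarization (620/688 nm) read before and after 90 min at 30 °C.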
# PTAP TSG101 blk – blocks PTAP/TSG101 interaction to inhibit HIV-1 budding | Q99816 | Fluorescence polarization, FITC-PTAP peptide / Tsg101 binding | Potency, µM (doses to about 115 µM), usual class: inhibitors | 340,000 tested, under 10 active; active means well fitted inhibition curve with a large enough effect in the main read-out, with a control signal flat, not every such curve was filed as active; inconclusive means small, poorly fitted or top-dose-only effect, or effect the other way, or a change in a side signal; inactive means no such curve, though single readings can be large or run the other way
#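 Tsg101 binding domain (10 uM final) was mixed with compound and a FITC-labeled PTAP peptide (50 nM final) in HEPES pH 7.5 buffer with NaCl, Tween 20, EDTA and TCEP; fluorescence polarization was read after 20 min at r.t.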
# ERG Ets-DNA blk – inhibitors of human ERG Ets domain-DNA interaction. fluorescence polarization, His-ERG Ets domain / labelled DNA. Potency, µM (titrated, usually from 76.9 µM), actives largely listed as inhibitors. actives 0.028% (n = 370,000). AID 624246; active means well fitted inhibition curve with a large enough effect in the polarisation, with a control signal flat; inconclusive means small, poorly fitted or top-dose-only effect, or effect the other way, or a change in a side signal; inactive means no such curve, though single readings can be large or run the other way; the % refers to the polarisation;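 further: polarization taken with two DNA probes labelled with fluorescein and Texas red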
#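 His-tagged ERG Ets domain (1 uM in the protein solution; 300mM KCl, 50mM Tris-HCl, 1mM EDTA, 1mM DTT, pH 7.5) received compound, then a probe mix of 5 nM fluorescein-DNA and 100nM Texas-615-DNA. Fluorescence polarization was read for both dyes.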
# Menin-MLL FL inh – inhibitors of human menin-MLL interaction, wild-type MLL peptide | Fluorescence polarization, fluorescein-MLL peptide displacement from menin | FP activity change, % at 61.4 µM | 290,000 tested, under 10 active | AID 1766; active means well fitted curve in the direction sought with a large enough effect in the polarisation, not every such curve was filed as active; inconclusive means small, poorly fitted or top-dose-only effect, or effect the other way, or a change in a side signal; inactive means no such curve, though single readings can be large or run the other way; the % refers to the polarisation
# Menin-MLL TR inh – displaces Texas Red mutant MLL peptide from human menin | O00255 | Menin + Texas Red MLL mutant peptide, fluorescence polarization | Potency, µM (titrated, usually from 61.6 µM), actives largely listed as inhibitors | actives 0.23% (n = 270,000) | AID 1768; active means well fitted inhibition curve with a large enough effect in the polarisation, with a control signal flat, not every such curve was filed as active; inconclusive means small, poorly fitted or top-dose-only effect, or effect the other way, or a change in a side signal; inactive means no such curve, though single readings can be large or run the other way; the % refers to the polarisation
# Numbers stand for hits; i = inactive; ? = inconclusive; nt = not tested or not shown; ! = a repeat was not active; [ ] = remark or other dose. Only a selection was taken, and hits are over-represented in it overall.
SMILES,MLL CXXC-DNA inh,RGS4 inh,PTAP TSG101 blk,ERG Ets-DNA blk,Menin-MLL FL inh,Menin-MLL TR inh
O=C1Nc2ccc(I)cc2/C1=C/c1cc(Br)c(O)c(Br)c1,?,9.5µM,nt,nt,?,?
CC(C)C[C@@H](/C=C/S(C)(=O)=O)NC(=O)[C@H](CC(C)C)NC(=O)[C@H](CC(C)C)NC(=O)OCc1ccccc1,nt,i,nt,nt,nt,nt
O=C(Nc1ccc(OC(=O)c2ccccc2)c(-c2nc3ccccc3s2)c1)c1ccccc1,i,i,i,i,i,18µM
C=CCNC(=O)N1CCc2nc(COc3ccccc3)c3c(c2C1)CO[C@@H](C)C3,nt,nt,nt,nt,i[11.7 µM],i[11.7 µM]
COc1ccc(NCc2ccc(OC)c(Cn3ccnc3)c2)c(OC)c1,i,i,i,i,i,13µM
CCCN1CNc2c(c(=O)[nH]c(=S)n2CCc2cccc(C)c2)C1,nt,i,nt,nt,nt,nt
CC[C@H](C)[C@H](NC(=O)[C@H](C)NC(=O)[C@@H](N)C(C)C)C(=O)N[C@H](C(=O)N[C@H](C(=O)N[C@@H](CC(C)C)C(=O)N[C@H](C(=O)N[C@@H](CCCCN)C(=O)O)C(C)C)C(C)C)[C@@H](C)O,nt,nt,nt,nt,i,?
Cc1cc2ccccc2n1CCNC(=O)c1cccs1,i,i,i,32µM,?,?
O=C(Nc1ccc(NC(=O)c2ccc(S(=O)(=O)c3ccccc3)cc2)cc1)c1ccccc1,i,i,i,i,i,10µM
COc1ccc(N2CCN(CC(O)COC(c3ccc(F)cc3)c3ccc(F)cc3)CC2)cc1 (stereo not given),i,i,i,i,i,17.8µM
C=C1C=CS(=O)(=O)N(C(C)C(=O)OC)C1 (stereo not given),nt,i,nt,nt,i,i
O=C1c2ccccc2C(=O)N1CC(O)COc1ccc(Cl)cc1 (stereo not given),i,i,i,i,i,i
COc1ccc(C(=O)Nc2cc(C)c(O)c(-c3nc4ccccc4s3)c2)cc1OC,nt,i,nt,i,nt,nt
CC(C)(C)c1ccc(S(=O)(=O)N2CCN(c3nc(-c4ccccc4)nc4ccccc34)CC2)cc1,nt,i,nt,nt,nt,nt
Nc1nc2c(nc(Br)n2C2O[C@H]3COP(=O)(O)O[C@@H]3C2O)c(=O)[nH]1 (stereo not given in full),i,nt,nt,nt,i,i
COC1(OC)N=C(N)C2(C#N)C(c3ccccc3)NC(C)=CC12C#N (stereo not given),i,i,i,i,i,i
Cc1ccccc1Nc1nc(Nc2ccccc2C)nc(SC2=NCCS2)n1,i,i,i,nt,i,i
CC(=O)Nc1ccc(-c2csc(NC(=O)C3CC(=O)N(c4ccc5c(c4)OCCO5)C3)n2)cc1 (stereo not given),i,i,i,22µM,i,nt
C[C@@](N)(C(=O)O)[C@@H]1C[C@@H]1C(=O)O,nt,23.8µM,nt,nt,nt,nt
CC1CCCCN1S(=O)(=O)c1ccc(C(=O)Nc2ccccc2-c2nc3ccccc3[nH]2)cc1 (stereo not given),i,i,i,i,nt,nt
Oc1cccc(Nc2c3ccccc3nc3ccccc23)c1,i,i,i,i,i,31.6µM
Oc1ccc2c(c1)OCC1(O)Cc3cc(O)c(O)cc3C21 (stereo not given),nt,?,i,12.6µM,?,?
CCN1/C(=C/C=C/c2sc3ccccc3[n+]2CC)Sc2ccccc21,?,i,i,i,?,?
COc1ccc(C(=O)COC(=O)/C=C/c2ccc(S(=O)(=O)Nc3cccc(S(N)(=O)=O)c3)cc2)cc1,i,i,i,i,i,?
CN(C)CC[C@@](O)(c1ccccc1)c1ccccc1Cl,i,nt,nt,nt,i,i
SMILES,MLL CXXC-DNA inh,RGS4 inh,PTAP TSG101 blk,ERG Ets-DNA blk,Menin-MLL FL inh,Menin-MLL TR inh
COCCn1c(=O)cnc2cnc(N3CCN(C)CC3)nc21,nt,nt,nt,nt,i,35µM
Oc1ccc2ccccc2c1SSc1c(O)ccc2ccccc12,nt,1.7µM,nt,nt,nt,nt
COc1ccc(N2CCN(CC(O)COc3ccc(F)cc3)CC2)cc1 (stereo not given),i,i,i,i,i,20µM
O=S(=O)(c1ccc(F)cc1)N1CCN(c2nc(-c3cccs3)nc3cc(Cl)ccc23)CC1,nt,i,nt,nt,nt,nt
CCN1/C(=C/C=C/c2oc3ccc(-c4ccccc4)cc3[n+]2CC)Oc2ccc(-c3ccccc3)cc21,?,?,?,31.6µM,?,?
CCc1cccc(C)c1NC(=O)COC(=O)c1c2c(nc3ccccc13)/C(=C\c1cccs1)CCC2,i,i,i,nt,i,14µM
CO/S(=N\S(=O)(=O)c1ccc(Cl)cc1)c1ccc([N+](=O)[O-])cc1 (stereo not given),nt,12µM,nt,nt,nt,nt
CC(C)CSC1=NSC2=NC(=O)/C(=C\c3coc4ccccc4c3=O)C(=N)N12,?,?,?,i,?,?
COc1cccc(/C=N/NC(=O)c2cc(-c3cccn3C)n[nH]2)c1,i,i,i,i,i,35.5µM
Cn1ncc(S(=O)(=O)Cc2ccccc2)c(Br)c1=O,nt,2.67µM,nt,nt,nt,nt
O=S(=O)(c1ccc(Cl)cc1)N1CCOCC1,nt,i,nt,nt,nt,nt
Cc1ccccc1OC1C=CC(c2ccccc2)OC1CO (stereo not given),nt,nt,nt,nt,i[11.7 µM],i[11.7 µM]

# Screening data as filed in PubChem.
